Values joined by “and” are separate entries in the source; they are usually repeats but may differ in a detail not shown here. Equal values may be shown once. Inconclusive results are not listed. Where a structure was tested more than once in an assay, its records may differ in their call. Active and inactive are the calls of the source. The calls were made as follows, unless noted: active = hit-call score of the fitted dose curve at least 0.9, where 1 is the maximum; inactive = score below 0.9.
How the values were obtained:
[1] = target: Retinoic acid receptor RXR-alpha (Homo sapiens) (UniProt P19793); test: ATG_RXRa_TRANS: Attagene TRANS-FACTORIAL HepG2 Assay for human Retinoid X Receptor alpha (RXRa) (AID 2283012; active = hit-call score of the fitted dose curve at least 0.9, where 1 is the maximum)
In short: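 TRANS format reporting activity of exogenous RXRa-Gal4 chimera in transiently transfected HepG2, 24 h exposure. Reporter transcripts quantified by RT-PCR with capillary electrophoresis, with gain of signal scored relative to DMSO.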

[2] = target: human Retinoid X Receptor beta (RXRb), RXRB (gene 6257) (UniProt P28702); test: ATG_RXRb_TRANS: Attagene TRANS-FACTORIAL HepG2 Assay for human Retinoid X Receptor beta (RXRb) (AID 2283013; active = hit-call score of the fitted dose curve at least 0.9, where 1 is the maximum)
In short: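 Readout is reporter transcript induction after 24 h dosing. It is measured by RT-PCR of total RNA followed by fluorescent capillary electrophoresis. HepG2 liver cells carry transfected multiple reporter units driven by an exogenous RXRb-Gal4 fusion; activity is relative to DMSO.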

[3] = target: human Thyroid Receptor alpha (THRa1), THRA (gene 7067) (UniProt P10827); test: ATG_THRa1_TRANS: Attagene TRANS-FACTORIAL HepG2 Assay for human Thyroid Receptor alpha (THRa1) (AID 2283014; active = hit-call score of the fitted dose curve at least 0.9, where 1 is the maximum)
In short: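 HepG2 cells transiently transfected with chimeric NR-Gal4 and GAL4-UAS reporter units, dosed 24 h. Reporter mRNA quantified by RT-PCR, fluorescent labeling, HpaI digestion and capillary electrophoresis; gain-of-signal fit versus DMSO.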

[4] = read-out: E-selectin (Homo sapiens) (UniProt P16581); test: BSK_3C_Eselectin: BioMAP Diversity Plus: 3C Assay for Eselectin Biomarker Activity (AID 2283015); settings: primary human endothelial cells (HUVEC); actives raise or lower the signal
In short: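 Primary human umbilical vein endothelial cells (3C system), read 24 h after compound addition; E-selectin measured by ELISA. Bidirectional curve fitting against DMSO baseline; cytotoxicity by parallel SRB total-protein staining.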

[5] = read-out: Monocyte Chemoattractant Protein-1 (MCP1), CCL2 (gene 6347); test: BSK_3C_MCP1: BioMAP Diversity Plus: 3C Assay for Monocyte Chemoattractant Protein-1 (MCP1) Biomarker Activity (AID 2283017); settings: primary human endothelial cells (HUVEC); actives raise or lower the signal
In short: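 Human umbilical vein endothelial cells (3C system) exposed to chemicals for 24 h; MCP-1 quantified by ELISA against the DMSO baseline with bidirectional fitting, and parallel SRB staining used to assess cytotoxicity.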

[6] = read-out: Monocyte Chemoattractant Protein-1 (MCP1), CCL2 (gene 6347); test: BSK_4H_MCP1: BioMAP Diversity Plus: 4H Assay for Monocyte Chemoattractant Protein-1 (MCP1) Biomarker Activity (AID 2283018); settings: primary human endothelial cells (HUVEC); actives raise or lower the signal
In short: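 ELISA of MCP-1 (CCL2) 24 h after chemical dosing of HUVEC in the BioMAP 4H system. Gain or loss versus DMSO fitted; parallel SRB staining (560 nm) tracked overt cytotoxicity.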

[7] = read-out: Human Leukocyte Antigen - DR isotype (HLADR), HLA-DRA (gene 3122); test: BSK_3C_HLADR: BioMAP Diversity Plus: 3C Assay for Human Leukocyte Antigen - DR isotype (HLADR) Biomarker Activity (AID 2283019); settings: primary human endothelial cells (HUVEC); actives raise or lower the signal
In short: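 HUVEC monoculture, HLA-DR measured by ELISA 24 h after chemical dosing. Fitted bidirectionally against DMSO baseline; parallel SRB staining assessed cytotoxicity, with 3C proliferation read by SRB at 48 h.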

[8] = read-out: Interleukin-8 (IL8), CXCL8 (gene 3576); test: BSK_3C_IL8: BioMAP Diversity Plus: 3C Assay for Interleukin-8 (IL8) Biomarker Activity (AID 2283020); settings: primary human endothelial cells (HUVEC); actives raise or lower the signal
In short: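 IL-8 was measured by ELISA in HUVEC cultures 24 h after chemical dosing, with gain or loss of signal fitted relative to DMSO. Parallel SRB total-protein staining tracked overt cytotoxicity.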

[9] = read-out: Monokine induced gamma interferon (MIG), CXCL9 (gene 4283); test: BSK_3C_MIG: BioMAP Diversity Plus: 3C Assay for Monokine induced gamma interferon (MIG) Biomarker Activity (AID 2283021); settings: primary human endothelial cells (HUVEC); actives raise or lower the signal;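 as to AC50: MIG protein level measured by immunoassay in the treated endothelial cultures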
In short: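 ELISA measurement of MIG in human umbilical vein endothelial cells 24 h after treatment. Cytotoxicity tracked by SRB staining in parallel cultures; gain or loss of signal fitted relative to DMSO.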

[10] = BSK_3C_SRB: Viability Assessment in the BioMAP Diversity Plus: 3C Assay (AID 2283023); settings: primary human endothelial cells (HUVEC);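 also: fitted both ways against DMSO so a hit may be signal rise or drop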
In short: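 Human umbilical vein endothelial cells in the 3C system, treated 24 h. Total protein measured by 0.1% sulforhodamine B staining after 10% TCA fixation, read at 560 nm; bidirectional fit versus DMSO.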

[11] = read-out: Matrix Metallopeptidase 1 (MMP1), MMP1 (gene 4312); test: BSK_BE3C_MMP1: BioMAP Diversity Plus: BE3C Assay for Matrix Metallopeptidase 1 (MMP1) Biomarker Activity (AID 2283024); settings: primary human bronchial epithelial cells; actives raise or lower the signal
In short: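 ELISA measurement of MMP-1 after 24 h compound exposure of primary human bronchial epithelial cells. Changes in either direction fitted relative to DMSO; parallel SRB staining checked overt cytotoxicity.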

[12] = BSK_3C_Vis: BioMAP Diversity Plus: 3C Assay for Morphology Visualization (AID 2283025); settings: primary human endothelial cells (HUVEC);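 also: fitted both ways so gain or loss versus DMSO counts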;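 as to AC50: light microscopy image of cell morphology used as background control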
In short: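 Light-microscopy visualization of HUVEC cultures at 24 h post-treatment, with DMSO as baseline for bidirectional fitting.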

[13] = read-out: Pselectin, SELP (gene 6403); test: BSK_4H_Pselectin: BioMAP Diversity Plus: 4H Assay for Pselectin Biomarker Activity (AID 2283026); settings: primary human endothelial cells (HUVEC); actives raise or lower the signal
In short: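 ELISA of surface P-selectin on HUVEC, 24 h after dosing, with parallel SRB staining (0.1% after 10% TCA fixation, 560 nm) for overt cytotoxicity. Activity fitted in both directions relative to DMSO.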

[14] = BSK_4H_SRB: Viability Assessment in the BioMAP Diversity Plus: 4H Assay (AID 2283027); settings: primary human endothelial cells (HUVEC);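 also: cells exposed to compound for 24 h before staining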;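 as to AC50: curves fitted both ways versus DMSO so AC50 may be loss or gain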
In short: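 HUVEC, 24 h post-dose; 10% TCA fix, 0.1% SRB stain, A560 nm. Total protein = overt cytotoxicity, parallel to biomarker read. Bidirectional fit vs DMSO baseline.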

[15] = BSK_BE3C_SRB: Viability Assessment in the BioMAP Diversity Plus: BE3C Assay (AID 2283028); settings: primary human bronchial epithelial cells;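 as to AC50: fitted both ways so AC50 may mark signal gain or loss versus DMSO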
In short: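 Human bronchial epithelial primary cells in confluent culture, 24 h after chemical dosing; total protein by 0.1% SRB staining after 10% TCA fixation, read at 560 nm. Bidirectional fitting versus DMSO baseline.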

[16] = read-out: Thrombomodulin, THBD (gene 7056); test: BSK_3C_Thrombomodulin: BioMAP Diversity Plus: 3C Assay for Thrombomodulin Biomarker Activity (AID 2283029); settings: primary human endothelial cells (HUVEC); actives raise or lower the signal
In short: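 ELISA measurement of thrombomodulin on HUVEC surface 24 h after chemical dosing; activity fitted in both directions relative to DMSO vehicle.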

[17] = read-out: Urokinase-type plasminogen activator receptor (uPAR), PLAUR (gene 5329); test: BSK_4H_uPAR: BioMAP Diversity Plus: 4H Assay for Urokinase-type plasminogen activator receptor (uPAR) Biomarker Activity (AID 2283030); settings: primary human endothelial cells (HUVEC); actives raise or lower the signal
In short: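 Human umbilical vein endothelial cells in the 4H system, 24 h after chemical dosing. Cell-surface uPAR measured by ELISA, fitted in both directions versus DMSO; cytotoxicity checked by SRB total protein in parallel cultures.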

[18] = read-out: Vascular endothelial growth factor receptor 2 (Homo sapiens) (UniProt P35968); test: BSK_4H_VEGFRII: BioMAP Diversity Plus: 4H Assay for Vascular endothelial growth factor receptor 2 (VEGFR2) Biomarker Activity (AID 2283031); settings: primary human endothelial cells (HUVEC); actives raise or lower the signal;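 as to AC50: cell-surface VEGFR2 protein level quantified by ELISA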
In short: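 Primary human umbilical vein endothelial cells (4H system), 24 h exposure; cell-surface VEGFR2 measured by ELISA. Bidirectional fitting versus DMSO; cytotoxicity checked in parallel by SRB total-protein staining.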

[19] = target: human Vitamin D Receptor (VDR), VDR (gene 7421) (UniProt P11473); test: ATG_VDR_TRANS: Attagene TRANS-FACTORIAL HepG2 Assay for human Vitamin D Receptor (VDR) (AID 2283022; active = hit-call score of the fitted dose curve at least 0.9, where 1 is the maximum)
In short: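 HepG2 cells were transiently transfected with GAL4-UAS reporter units and a chimeric VDR-Gal4 construct, then dosed for 24 hours. Reporter mRNA was quantified by RT-PCR, fluorescent labeling, HpaI digestion and capillary electrophoresis; gain of signal analysed vs DMSO.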

[20] = read-out: Interleukin-1 alpha (IL1a), IL1A (gene 3552); test: BSK_BE3C_IL1a: BioMAP Diversity Plus: BE3C Assay for Interleukin-1 alpha (IL1a) Biomarker Activity (AID 2283016); settings: primary human bronchial epithelial cells; actives raise or lower the signal
In short: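 IL-1a measured by ELISA after 24 h treatment of human primary bronchial epithelial cells, with gain or loss of signal fitted versus DMSO. Parallel cultures stained with SRB gauge overt cytotoxicity.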

Measured: AC50

human Vitamin D Receptor (VDR), VDR (gene 7421), sequence (P11473 whole entry, looked up, the tested form may be a part): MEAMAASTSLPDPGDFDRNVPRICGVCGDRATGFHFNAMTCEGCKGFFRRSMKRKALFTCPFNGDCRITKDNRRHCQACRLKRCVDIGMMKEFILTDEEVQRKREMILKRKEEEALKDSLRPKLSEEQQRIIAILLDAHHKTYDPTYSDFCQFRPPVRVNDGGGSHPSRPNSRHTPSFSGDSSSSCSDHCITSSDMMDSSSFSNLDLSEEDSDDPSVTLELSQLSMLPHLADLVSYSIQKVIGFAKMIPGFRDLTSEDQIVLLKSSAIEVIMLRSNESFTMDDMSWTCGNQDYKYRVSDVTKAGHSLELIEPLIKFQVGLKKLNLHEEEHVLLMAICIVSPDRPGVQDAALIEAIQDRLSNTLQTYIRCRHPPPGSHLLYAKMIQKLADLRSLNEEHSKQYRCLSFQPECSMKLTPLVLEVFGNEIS
human Thyroid Receptor alpha (THRa1), THRA (gene 7067), sequence (P10827 whole entry, looked up, the tested form may be a part): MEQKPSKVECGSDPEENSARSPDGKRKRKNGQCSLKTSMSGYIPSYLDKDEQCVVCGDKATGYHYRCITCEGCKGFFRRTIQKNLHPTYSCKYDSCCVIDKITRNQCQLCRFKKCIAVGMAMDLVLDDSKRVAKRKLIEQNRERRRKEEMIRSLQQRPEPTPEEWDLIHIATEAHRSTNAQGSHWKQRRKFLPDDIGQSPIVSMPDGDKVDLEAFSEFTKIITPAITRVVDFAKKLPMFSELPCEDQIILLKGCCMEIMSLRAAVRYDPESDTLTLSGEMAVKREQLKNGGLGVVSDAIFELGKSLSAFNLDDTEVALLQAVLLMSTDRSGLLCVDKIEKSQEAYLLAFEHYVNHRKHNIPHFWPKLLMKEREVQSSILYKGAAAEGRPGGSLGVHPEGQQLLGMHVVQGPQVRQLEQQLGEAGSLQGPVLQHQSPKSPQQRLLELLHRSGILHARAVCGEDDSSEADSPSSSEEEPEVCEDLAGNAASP
E-selectin (Homo sapiens), sequence (P16581 whole entry, looked up): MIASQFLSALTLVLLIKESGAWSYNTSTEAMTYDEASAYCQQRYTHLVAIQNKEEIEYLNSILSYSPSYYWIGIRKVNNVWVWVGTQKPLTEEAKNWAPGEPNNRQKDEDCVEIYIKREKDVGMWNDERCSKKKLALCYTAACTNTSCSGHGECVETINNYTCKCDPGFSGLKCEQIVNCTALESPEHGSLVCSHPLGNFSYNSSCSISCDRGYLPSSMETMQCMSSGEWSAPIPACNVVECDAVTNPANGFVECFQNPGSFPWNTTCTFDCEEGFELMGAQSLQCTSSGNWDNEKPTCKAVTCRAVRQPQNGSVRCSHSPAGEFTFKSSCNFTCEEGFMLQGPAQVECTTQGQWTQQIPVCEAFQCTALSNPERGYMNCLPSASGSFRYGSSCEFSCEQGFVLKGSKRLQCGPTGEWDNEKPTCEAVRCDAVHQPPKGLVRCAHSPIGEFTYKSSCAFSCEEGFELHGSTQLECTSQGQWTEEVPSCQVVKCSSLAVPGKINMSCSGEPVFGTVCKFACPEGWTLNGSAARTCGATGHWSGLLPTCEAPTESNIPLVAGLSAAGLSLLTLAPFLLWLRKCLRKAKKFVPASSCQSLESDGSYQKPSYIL
Retinoic acid receptor RXR-alpha (Homo sapiens), sequence (P19793 whole entry, looked up, the tested form may be a part): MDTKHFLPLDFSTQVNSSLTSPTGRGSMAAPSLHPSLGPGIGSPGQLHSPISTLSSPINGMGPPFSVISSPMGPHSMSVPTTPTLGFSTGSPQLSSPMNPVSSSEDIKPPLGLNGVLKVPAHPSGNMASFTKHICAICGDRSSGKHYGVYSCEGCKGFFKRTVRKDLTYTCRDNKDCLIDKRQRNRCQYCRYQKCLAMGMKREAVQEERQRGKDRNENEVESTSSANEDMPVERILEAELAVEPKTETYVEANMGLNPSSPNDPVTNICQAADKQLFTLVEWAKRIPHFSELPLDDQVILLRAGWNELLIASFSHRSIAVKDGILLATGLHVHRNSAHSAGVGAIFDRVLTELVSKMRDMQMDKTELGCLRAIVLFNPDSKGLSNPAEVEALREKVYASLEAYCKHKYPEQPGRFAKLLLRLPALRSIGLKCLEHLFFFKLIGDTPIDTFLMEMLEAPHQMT
human Retinoid X Receptor beta (RXRb), RXRB (gene 6257), sequence (P28702 whole entry, looked up, the tested form may be a part): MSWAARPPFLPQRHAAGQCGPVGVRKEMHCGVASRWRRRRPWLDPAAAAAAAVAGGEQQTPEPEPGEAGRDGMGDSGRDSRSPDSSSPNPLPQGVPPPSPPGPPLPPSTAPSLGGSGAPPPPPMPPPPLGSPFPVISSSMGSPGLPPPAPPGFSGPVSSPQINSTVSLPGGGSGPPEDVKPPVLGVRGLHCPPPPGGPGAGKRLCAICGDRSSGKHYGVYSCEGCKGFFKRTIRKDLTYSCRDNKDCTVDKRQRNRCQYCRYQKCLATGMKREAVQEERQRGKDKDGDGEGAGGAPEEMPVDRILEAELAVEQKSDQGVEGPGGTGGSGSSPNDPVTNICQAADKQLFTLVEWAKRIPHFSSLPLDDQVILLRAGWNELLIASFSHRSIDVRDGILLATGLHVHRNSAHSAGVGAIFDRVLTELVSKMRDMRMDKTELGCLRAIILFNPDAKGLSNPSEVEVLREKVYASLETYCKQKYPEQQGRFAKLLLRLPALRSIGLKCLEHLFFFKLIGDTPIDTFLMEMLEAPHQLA

COc1cccc(O)c1
inactive: [1] | [2] | [3] | [4] | [5] | [6] | [7] | [8] | [9] | [10] | [12] | [13] | [14] | [15] | [16] | [17] | [18]
active: [11] 193 nM

C[C@]12CC[C@@H]3c4ccc(O)cc4CC[C@H]3[C@@H]1C[C@@H](O)[C@@H]2O
inactive: [1] | [2] | [3] | [4] | [5] | [6] | [7] | [8] | [9] | [19] | [10] | [11] | [12] | [13] | [14] | [15] | [16] | [17] | [18]

O=C(O)CCC(F)(F)C(F)(F)C(F)(F)C(F)(F)C(F)(F)C(F)(F)F
inactive: [1] | [3] | [4] | [5] | [6] | [7] | [8] | [9] | [19] | [10] | [13] | [14] | [15] | [16] | [17] | [18]
active: [2] 51.1 µM

CCC(=O)O
inactive: [1] | [2]

Cc1ccccc1C(OCCN(C)C)c1ccccc1 (stereo not given)
inactive: [1] | [2]

C=CC(=O)OCCC(F)(F)C(F)(F)C(F)(F)C(F)(F)C(F)(F)C(F)(F)F
inactive: [1] | [2] | [3] | [19]

Nc1ccn([C@@H]2O[C@H](CO)[C@@H](O)C2O)c(=O)n1 (stereo not given in full)
inactive: [1] | [2]

CCCCCCCCCCCCCCCCCC[N+](C)(C)Cc1ccccc1
inactive: [1] | [2] | [19] | [15] | [16] | [18]
active: [3] 50000 nM | [4] 2680 nM | [5] 716 nM | [6] 929 nM | [7] 515 nM | [8] 4.38 µM | [9] 5.26 µM | [10] 299 nM | [12] 425 nM | [13] 975 nM | [14] 2.63 µM | [17] 590 nM

CNNCc1ccc(C(=O)NC(C)C)cc1
inactive: [1] | [2] | [3] | [19]

NCc1cccc(CN)c1
inactive: [1]

CCCCCCOC(=O)c1ccc(O)cc1
inactive: [1] | [3] | [19]
active: [2] 33.4 µM

O=C(O)C(F)(F)OC(F)(F)C(F)(F)OC(F)(F)C(F)(F)OC(F)(F)C(F)(F)C(F)(F)C(F)(F)F
inactive: [1] | [3] | [19] | [16] | [18]
active: [2] 13.3 µM and 9.78 µM | [20] 6.32 µM and 6.18 µM | [5] 44.8 µM and 46.6 µM | [6] 42.4 µM and 40.5 µM | [7] 45.5 µM and 50.6 µM | [8] 36.6 µM and 23.5 µM | [9] 58.2 µM and 54.8 µM | [10] 26.1 µM and 24 µM | [13] 48.1 µM and 54.2 µM | [14] 47.9 µM and 52.7 µM | [15] 7.88 µM and 7.84 µM | [16] 52000 nM | [17] 43.5 µM and 43.6 µM | [18] 47700 nM
